Measured values taken from PubChem BioAssay.
Active and inactive are the calls of the source. The rule behind the calls is not given here.

Assay: inhibition of 3D7 malaria parasite growth – strain 3D7 (AID 2306);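 note: 0% = DMSO wells and 100% = chloroquine plus artemisinin control wells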
Settings: P. falciparum 3D7 erythrocytic growth, LDH absorbance, 72 h; at 2 µM; active compounds read high

Growth inhibition, active:
c1cncc(Oc2ccc(Nc3ccnc4cc(-c5cccc(CN6CCCCC6)c5)ccc34)cc2)c1 101%
CCCC(C)NC[C@@H](O)[C@H](Cc1ccccc1)NC(=O)c1cc(C2CCCC2)cc(N2CCCCS2(=O)=O)c1 (stereo not given in full) 98%
O=C(Nc1ccc(Cl)cc1)Nc1cccc(-c2ccc(-c3nc4ccccc4[nH]3)cc2)c1 87%
CC(=O)c1ccc(NC(=O)Nc2ccc(N(C)c3ccnc(NC4CC4)n3)cc2)cc1 100%
CCOc1c(N2CCN(CCCCNC(=O)c3ccc(NC(=O)c4ccc(Cl)cc4)cc3)CC2)ccc2ccccc12 100%
CCCCc1cc(NCc2ccncc2)nc(Nc2ccc(C)cc2)n1 101%
Cc1ccc(F)c(C(=O)Nc2cccc(-c3nn4ccccc4c3-c3ccnc(Nc4cccc(F)c4)n3)c2)c1F 98%
O=C(CSc1ccccn1)Nc1c(F)cccc1F 88%
Cc1cccc2[nH]c(-c3ccc(-c4ccc(NC(=O)Nc5ccc(Cl)c(Cl)c5)cc4)s3)nc12 101%
O=c1ccc2ncc(Cl)c3c2n1CC3CN1CCC(NCc2cc3c(cn2)OCCO3)CC1 (stereo not given) 96%
Cc1cc(-c2nc3cncc(-c4cccc(CN5CCCC5Cc5cccnc5)c4)c3n2C)nn1C (stereo not given) 83%
C=C[C@]1(C)C[C@@H](OC(=O)NC(=O)C2CCN(C(=O)CSc3ccccc3)CC2)[C@]2(C)[C@H](C)CC[C@]3(CCC(=O)[C@H]32)[C@@H](C)[C@@H]1O 93%
COc1ccc2c(c1)[nH]c1c(/C=C/c3ccc([N+](=O)[O-])cc3)nccc12 100%
CN1CCN(CCCN(Cc2cccc(-c3ccc(CNCc4ccc5c(c4)OCO5)cc3)c2)C(=O)CCC2CCCC2)CC1 98%
Cc1cc(N[C@@H](Cc2ccccc2)C(=O)NCc2cccc(F)c2)nc(NCCc2cccnc2)n1 92%
O=S(=O)(c1cc(Cl)c(Cl)cc1Cl)N1CCCCC(c2ccc(C(F)(F)F)cc2)=N1 98%
COc1ccc(CCn2c(=N)c(C(=O)NCc3ccc(C)cc3)cc3c(=O)n4ccccc4nc32)cc1 97%
FC(F)(F)c1cccnc1N1CCC(Nc2nc3ccc(Cl)cc3[nH]2)CC1 93%
CCOc1cccc2nc(NCCCNCc3ccc(Cl)c(Cl)c3)cc(NCCCNCc3ccc(Cl)c(Cl)c3)c12 98%
O=[N+]([O-])c1ccc2ncnc(Nc3ccc(F)c(Cl)c3)c2c1 100%
O=C(NCc1ccc(F)cc1)Nc1ccc(-c2cccc(-c3nc4ccc(F)cc4[nH]3)c2)cc1 100%
Clc1ccc(-c2ccc(C=NNc3nc(Nc4ccccc4)nc(Nc4ccccc4)n3)o2)cc1Cl 97%
COc1ccc(Nc2c3ccc(Cl)cc3nc3ccc(OC)cc23)cc1 94%
CCC(C)NC(=O)CN1CN(c2ccccc2)C2(CCN(C(=O)c3ccc(C(C)(C)C)cc3)CC2)C1=O (stereo not given) 101%
COc1ccc(C2CCN(CCCCNC(=O)c3ccc(NC(=O)c4ccc(Cl)cc4)cc3)CC2)c(C)c1 98%
O=C(NCCc1ccccc1)c1cc(-c2cccnc2)cnc1NCC1CC1 93%
Cc1nccc2c(NC(=O)N[C@@H]3CCN(c4ncc(C(F)(F)F)cc4Br)C3)cccc12 96%
Nc1cccc(CNCc2cccc(-c3cccc(-c4nc5ccc(C(F)(F)F)cc5[nH]4)c3)c2)c1 102%
CC1CN=C(c2cccc(NC(=O)Nc3cccc(C4=NCC(C)N4)c3)c2)N1 (stereo not given) 94%
COc1ccc(-c2ccc(CN(C)C3CCC(NC(=O)c4cc5ccccc5[nH]4)CC3)cc2)cn1 (stereo not given) 88%
N#Cc1ccc(-c2ccc(C(=O)NC3CCN(CCN4CCC(c5cn(CCO)c6ccccc56)CC4)CC3)cc2)cc1 100%
COc1ccc(S(=O)(=O)Nc2cc(C)cc(Br)c2OC)cc1N1CCN(C(=O)C(Cl)(Cl)Cl)CC1 91%
CC(C)CNCc1ccc(-c2ccccc2CN(C(=O)NCCc2ccccc2)C2CCN(Cc3ccccc3)CC2)cc1 98%
c1ccn2c(Sc3ncnc4sccc34)ncc2c1 100%
CC(Oc1ccc(NC(=O)c2cccs2)cc1)C(=O)c1ccc(Cl)cc1 (stereo not given) 92%
Cc1cc(NCCC(=O)Nc2ccccc2)nc(NCCc2ccccc2)n1 99%
COc1ccc2nccc(N3CCN(CCNCc4ccc5c(n4)NC(=O)CO5)CC3)c2n1 98%
CN(C)C(=O)c1cc(CNCc2ccccc2)ccc1-c1cccc(CNCc2ccc(-c3ccccc3)cc2)c1 90%
COC(=O)c1cccc(CNCc2cccc(-c3cccc(-c4nc5ccc(C(F)(F)F)cc5[nH]4)c3)c2)c1 102%
CC[C@H](C)CNC(=O)c1cncc(-c2ccc(CNCCCc3ccccc3)cc2)c1 101%
